The values that follow come from PubChem BioAssay (NCI).

Each structure is given as a SMILES string. About 83,000 compounds went through this panel and 20% of them were active in at least one assay; those are over-represented in the sample as a whole.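 In brief: 96-well plates, 48 h treatment, single concentration, percent growth endpoint.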 Unmarked numbers belong to inactive results. Calls of active or inactive are those of the source. How the source made its calls: active means growth percent below 10; inactive means the rest.

For the experiment, the system named is OVCAR-8 ovarian. Description: NCI-60 one-dose screen, 48 h (100 = growth as untreated, 0 = no growth, -100 = all killed). The note with it: 10 µM.
Consider `COC(=O)c1c(C(=O)OC)c2n(c1C)[C@@H]([C@@H](C)[C@H]1CC[C@H]3[C@@H]4CCC5=CC(=O)CC[C@]5(C)[C@H]4CC[C@]13C)SC2`, for which the growth is 26.7%. The same measure for `COc1ccc(C(=O)/C=C/c2cc(C(F)(F)F)cc(C(F)(F)F)c2)cc1S(N)(=O)=O`: -29.8% (active).

For `CCCn1c(O)c(N=Nc2nc(-c3cc4ccccc4oc3=O)cs2)c2cc(Br)ccc21`, the growth is 105%. Next, `O/N=C(\CSc1nnc(-c2c[nH]c3ccccc23)n1-c1ccccc1)c1ccc(Br)cc1`: -41.7% (active); `CC(=O)Oc1ccccc1C(=O)Oc1ccc(C(=O)/C=C/c2ccncc2)cc1`: 30.8%; `CC(=O)C1=C(C)NC(SCC(=O)Nc2ccc(S(=O)(=O)Nc3cc(C)on3)cc2)=NC1c1ccccc1` (stereo not given): 107%.

For the compound `COc1cc2c3c(n(CCCn4ccnc4)c(=O)c2cc1OC)-c1nc2c(cc1C3=O)OCO2`, the growth is 43.6%. The same measure for `O=S(=O)(Nc1ncccn1)c1ccc(-n2c(-c3ccc(Br)cc3)nc(-c3ccccc3)c2-c2ccccc2)cc1`: 50.5%; for `COc1ccc(-c2cc(C(=O)N=Nc3c(O)[nH]c4ccc(Br)cc34)c3ccccc3n2)cc1`: 8.79% (active); for `CCOC(=O)CNC(=O)CN(Cc1ccccc1)C(=O)[C@@]1(C)CCC[C@]2(C)[C@H]3CC4C(C(C)C)=C[C@]3(CC[C@H]21)[C@@H]1C(=O)CCC(=O)[C@H]41`: 58.3%. For the compound `CC1(c2ccccc2)NC(=O)N(CC(=O)Nc2ccc(C(=O)/C=C/C=C/c3ccccc3)cc2)C1=O` (stereo not given), the growth was 45%. Next, `O=c1c2ccccc2nc(COc2ccccc2)n1/N=C/c1ccc(F)cc1`: 94.4%. In the case of `COc1ccc(-c2cc(-c3cc(C(=O)c4ccccc4)n4ccc(C)cc34)nc(N)c2C#N)cc1`, the growth was 20.2%.

For `COc1cc(C2CC(c3ccc(C)cc3)=Nc3c(N)nc(N)nc3N2)ccc1Oc1nc(Nc2ccc(F)cc2)nc(N(C)C)n1` (stereo not given), the growth was 61.2%. The same measure for `O=C(Nc1cccc(C(F)(F)F)c1)c1cncc(C#Cc2cnc3ccc(N4CCOCC4)nn23)c1`: 3.84% (active); for `CC(=O)Nc1ccc(-c2cn(-c3cccc(C(=O)Nc4ccc(F)c(C(F)(F)F)c4)c3)nn2)cn1`: 2.67% (active); for `CN(C(=O)c1ccc(C(F)(F)F)cc1C(F)(F)F)c1sc2c(c1C#N)CCC(=O)C2`: 82.2%. Next, `C#CCNC(=O)CCC(=O)OC[C@]12CC[C@@H](C(=C)C)[C@@H]1C1CC[C@@H]3[C@@]4(C)CCCNC(C)(C)[C@@H]4CC[C@@]3(C)[C@]1(C)CC2` (stereo not given in full): -59.9% (active); `COc1ccc2[nH]cc(/C=N/Nc3ccc(Br)cn3)c2c1`: 34%; `[2H]C([2H])([2H])Oc1ccc2ncc(C#Cc3cncc(C(=O)Nc4ccc(CN5CCN(C)CC5)c(C(F)(F)F)c4)c3)n2n1`: -25.7% (active). The same measure for `COc1ccc(CN2[C@H](C(=O)NCc3ccc(C(=O)NO)cc3)Cc3c([nH]c4ccccc34)[C@H]2C2CC2)cc1`: 39.3%; for `O=c1cc(-c2ccccc2)oc2cc(OCCCCNCc3ccccc3)cc(O)c12`: 52.6%. As to `O=c1[nH]c2ccccc2cc1CSc1ccc(Nc2nccc(-c3ccc(C(F)(F)F)cc3)n2)cc1`, the growth is -25.9% (active). As to `CN(C)c1ccc(/C=C/c2nc3ccccc3c(=O)n2CC(=O)Nc2ccccc2)cc1`, the growth was 25.9%.

Regarding `Cc1ccc(-c2nc(Nc3ccc(C)c(S(N)(=O)=O)c3)c3ccccc3n2)cc1`, the growth is 45.9%.
